# PAX8 inh HTS: inhibitors of PAX8-driven TPO luciferase reporter, primary screen, RMG-I cells, single concentration; SteadyGlo, 24 h; inhibition, % at 12.6 µM; hit rate 1.2% among 360,000; AID 652154, 2013;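 active means mean replicate inhibition at least 60% with every replicate also reaching 60%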;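 further: luciferase light reporting Pax8 driven TPO promoter activity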
# Mdm2-MdmX inh: inhibitors of human Mdm2-MdmX association, primary screen, cell-based, luminescence, split luciferase, SaOS-2, uHTS | Protein Mdm4 (Homo sapiens) + E3 ubiquitin-protein ligase Mdm2 (Homo sapiens), … | SaOS-2 split-luciferase Mdm2/MdmX complementation | inhibition, % at 8 µM | hit rate 3% among 330,000 | AID 485346, 2010;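 active means inhibition of at least 50% at 8 µM in the primary screen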
# Gli-Sufu block: Gli-Sufu pathway antagonists, primary screen, luciferase luminescence, Sufu-KO-LIGHT cells, uHTS; Sufu-KO-LIGHT fibroblasts, Gli luciferase reporter luminescence; inhibition, % at 5 µM; hit rate 0.74% among 340,000; AID 588413, 2011;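 active means inhibition above about 55%, limit read from the data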
# Beta apoptosis: inhibitors of cytokine-induced beta cell apoptosis, primary screen, luminescence | INS-1E cytokine-induced death, ATP luminescence, 48 h; percent of positive-control rescue, neutral wells zero | protection from apoptosis, % (test concentration not listed) | hit rate 0.8% among 300,000;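 active means Every replicate reaches about 75%, or at least half do and their mean reaches it too, limit read from the data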;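 further: higher means more ATP so stronger rescue from cytokine killing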
# CSC inhib: cancer stem cell viability inhibitors, primary screen, luminescence; cancer stem cell-like cells viability; inhibition, % at 7.5 µM; hit rate 1.1% among 300,000; AID 2717, 2010; in the data active means inhibition above about 75%; tested in HMLE shEcad cells
# Shn3 inh set2: reduction of Shn3 3'UTR firefly luciferase signal, primary screen, Schnurri-3 inhibitor project, cell-based, Clone20 osteoblasts, set 2 | Clone20 osteoblast Shn3 3'UTR firefly luciferase, 24 h | inhibition, % at 12.5 µM | hit rate 0.52% among 360,000;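 active means mean inhibition of at least 75% with every replicate also reaching 75%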
# Mdm2-MdmX conf: Mdm2-MdmX complex disruptors, retested hits, confirmation, luminescence, single concentration; shares compounds with Mdm2-MdmX inh; Mdm2-MdmX binding, luminescent assay; inhibition, % at 8 µM; hit rate 55% among 10,000; AID 489028, 2010; in the data active means inhibition above about 40%
# FLuc counter: full-length luciferase signal inhibition, confirmation, counter-screen for Mdm2/MdmX interaction inhibitor project, cell-based, single concentration, SaOS-2; SaOS-2 full-length luciferase counterscreen, luminescence; shares compounds with Mdm2-MdmX inh; hit rate 77% among 6,200; inhibition, % at 8 µM;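 active means mean inhibition at 8 µM reaching about 37%, which flags the compound as non-specific, limit read from the data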;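 further: p53-null SaOS-2 cells with luciferase driven by a doxycycline-inducible promoter; compound on cells about two nights before reading with doxycycline added after day one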
# Hits are given with their value; . = inactive; ? = inconclusive; / = no result shown. Most compounds without a hit are left out; they make up all but 4% or so of the library.
SMILES,PAX8 inh HTS,Mdm2-MdmX inh,Gli-Sufu block,Beta apoptosis,CSC inhib,Shn3 inh set2,Mdm2-MdmX conf,FLuc counter
O=C(Nc1ccc2c(c1)OCO2)N[C@H]1CC[C@H](CCNC(=O)C2CC2)O[C@H]1CO,.,/,/,/,/,/,/,/
Cc1cccc(OCCOC(=O)c2c(-c3ccccc3)noc2C)c1,.,54.7,.,.,/,.,.,/
C[C@H]1CN([C@@H](C)CO)C(=O)c2cccc(NC(=O)Nc3ccc(C(F)(F)F)cc3)c2O[C@@H]1CN(C)C(=O)Nc1ccc2c(c1)OCO2,.,/,/,/,/,/,/,/
CCN(CC)c1ccc(/C=N/Nc2nc3ccccc3[nH]2)c(O)c1,/,58,.,122,101,.,74,40
C=CCn1cc(CN2CCC(C(=O)Nc3cccc(-c4cccc(F)c4)c3)CC2)c(C)n1,.,51,.,.,.,.,.,/
Cc1ccc(CNC(=O)CSc2nc3n[nH]c(C)c3c(=N)n2-c2cccc(C)c2)cc1,/,.,.,.,/,.,/,/
Cc1cccc(CNc2ccc(C(CC(N)=O)NC(=O)c3ccccc3)cc2[N+](=O)[O-])c1 (stereo unspecified),.,.,.,.,.,.,/,/
Oc1ccc(/C=N/Nc2nc(N3CCCCCC3)nc(N3CCCCCC3)n2)c(O)c1,.,66,.,.,/,.,.,/
CCOC(=O)/C=C/S(=O)(=O)c1ccc(NC(C)=O)cc1,/,68.3,.,.,.,96.5,52.8,.
COC(=O)C1=C(C)N(Cc2ccccc2)C(=S)N[C@H]1c1cccc(F)c1,.,.,.,.,.,.,/,/
O=C(O)CN(c1cccc(C(F)(F)F)c1)S(=O)(=O)c1ccccc1,.,.,.,.,.,.,/,/
COc1ccc(Nc2oc(COc3ccc(OC)cc3)nc2C#N)cc1,.,63.2,.,/,.,.,80.0,59.3
CCCn1c(N)c(C(=O)CSc2nc3ccccc3s2)c(=O)[nH]c1=O,.,81.8,.,.,.,.,79.4,48.8
O=C(CN(c1cccc(C(F)(F)F)c1)S(=O)(=O)c1ccc(Cl)c([N+](=O)[O-])c1)NCc1ccccc1Cl,/,73,.,.,101,.,.,103
C[C@@H]1CN([C@H](C)CO)C(=O)Cc2cc(NC(=O)C3CCCCC3)ccc2O[C@@H]1CN(C)Cc1ccc(Oc2ccccc2)cc1,.,/,/,/,/,/,/,/
Cc1ccc(/C=C2/NC(=O)N(c3ccccc3)C2=O)o1,/,.,.,.,.,.,/,/
CC(=O)c1c(C)[nH]c(C(=O)N2CCN(c3cc(Cl)ccc3C)CC2)c1C,?,72.8,.,.,.,.,75.2,.
COC(=O)c1cc(=O)n(Cc2ccco2)c(=Nc2ccc(F)c(Cl)c2)s1,.,100,.,.,94,.,.,65
CCCCNC(=O)c1c(O)c2cccc3c2n(c1=O)CCC3,/,.,.,.,.,.,/,/
O=C1[C@@H]2Cc3c([nH]c4ccccc34)C(c3ccccc3)N2C(=O)CN1C1CCN(Cc2ccccc2)CC1 (stereo partly specified),.,63,.,.,.,.,.,92
COc1ccc(-c2ccc([C@@H]3[C@@H](CO)N4C(=O)CN(Cc5ccc(F)cc5)C[C@@H]34)cc2)cc1,.,/,/,/,/,/,/,/
O=C(c1ccccc1)c1cc([N+](=O)[O-])ccc1N1CCCC1,.,.,.,.,.,.,/,/
CN(Cc1ccccc1)c1ncnc2ccc(Br)cc12,/,57,.,.,.,.,49,39
CCOC(=O)c1c(NC(C)=O)sc2c(OCCN(CC)CC)c(Br)ccc12,.,55,.,.,.,.,.,/
CCN(CC)CCOC(=O)c1ccc(NC(=O)CCCN2C(=O)/C(=C/c3cccs3)SC2=S)cc1,/,59,.,.,.,.,.,/
SMILES,PAX8 inh HTS,Mdm2-MdmX inh,Gli-Sufu block,Beta apoptosis,CSC inhib,Shn3 inh set2,Mdm2-MdmX conf,FLuc counter
O=C(COc1cc(O)c2c(=O)cc(-c3ccccc3)oc2c1)c1ccccc1,/,.,.,.,.,.,/,/
O=C(CN1CCOCC1)N[C@@H]1CC[C@@H](CCn2cc(C3CC3)nn2)O[C@@H]1CO,.,/,/,/,/,/,/,/
Nc1ncc(-c2ccccc2)c(-c2ccc(O)cc2O)n1,.,61,.,.,.,.,.,/
COc1ccccc1S(=O)(=O)N[C@H]1CC[C@@H](CC(=O)NCc2cccc(F)c2)O[C@@H]1CO,.,/,/,/,/,/,/,/
CCCCSc1nnc2n(CCc3ccccc3)c(=O)c3c4c(sc3n12)COC(C)(C)C4,/,55,.,.,.,.,.,/
O=C(COc1ccc(Br)cc1Cl)NC(=O)Nc1ccc2c(c1)OCCO2,.,53,.,.,.,.,.,/
COc1cccc(NC(=O)CSc2nc3n[nH]c(C)c3c(=N)n2-c2cccc(OC)c2)c1,/,.,.,.,.,.,/,/
Cc1ccc([N+](=O)[O-])cc1NC(=S)NC(=O)c1cccs1,.,61.9,.,.,.,.,.,/
Cc1ccccc1S(=O)(=O)N[C@H]1CC[C@@H](CCn2cc(-c3ccccc3)nn2)O[C@@H]1CO,.,/,/,/,/,/,/,/
COc1cc(OC)cc(C(=O)Nc2ccccc2-c2nnn(CC(=O)Nc3cc(C)on3)n2)c1,.,71,.,.,.,.,.,/
CCOC(=O)c1sc(=N)n(-c2ccc(OC)cc2)c1C,.,.,.,.,.,.,/,/
CCOC(=O)c1c(NC(=S)NC(=O)c2cnn(CC)c2)sc2c1CCC(C)C2 (stereo unspecified),.,54,.,.,.,.,.,/
COc1cccc(CN(C)C(=O)c2cc(-c3ccc(F)cc3)nc3ccccc23)c1,/,53,.,.,.,.,.,/
CCNC(=O)COC(=O)c1cc(C)n(-c2ccccc2)c1C,.,.,.,.,.,.,/,/
O=C(Nc1ccc(Cl)c(S(=O)(=O)N2CCOCC2)c1)c1ccc(OCC2CCCO2)cc1 (stereo unspecified),/,74.9,.,.,.,.,65.2,59.5
COC(=O)c1c(NC(=O)COC(=O)c2ccccc2O)sc2c1CCCCC2,.,.,.,.,.,.,/,/
O=C(Nc1ccc(-c2nc3cc(NC(=O)c4cccs4)ccc3o2)cc1)c1cccs1,/,60,.,.,.,.,.,/
CCCOc1ccc(-c2c(C(=O)N/N=C(\C)c3cccnc3)nnn2-c2nonc2N)cc1,.,.,.,/,.,.,/,/
